Test results taken from PubChem BioAssay.
Calls of active or inactive are those of the source. Unless noted, no rule for the calls is given here.

Experiments:
[1] = resazurin metabolic signal in HepG2 cells – cell-based, resazurin fluorescence, 24 h, PK04 Diversity Set, profiling panel (AID 1172); conditions: HepG2 viability, higher = more signal
[2] = budding yeast growth changes without added modifier – OD600, strain BY4716, 24 h, basal condition, primary screen (AID 1173); conditions: S. cerevisiae BY4716 growth, OD600, 24 h; higher = more signal, called active from +8 up or from −8 down
[3] = viability profiling in MM1S myeloma cells – cell-based, resazurin fluorescence, basal, 24 h, PK04 Diversity Set, profiling panel (AID 1174); conditions: higher = more signal, called active from +8 up or from −8 down;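 also: MM1S multiple myeloma cell line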
[4] = molecular target: Dihydroorotate dehydrogenase (quinone), mitochondrial (Plasmodium falciparum (isolate 3D7)) (UniProt Q08210); assay: inhibition of P. falciparum DHODH – biochemical, C-terminal His tag, absorbance 600 nm, primary screen (AID 1175); conditions: PfDHODH enzyme, DCIP absorbance 600 nm; higher = more signal, called active from +8 up or from −8 down;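 also: recombinant parasite enzyme with a five histidine tag at its C terminus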
Chain of Dihydroorotate dehydrogenase (quinone), mitochondrial (Plasmodium falciparum (isolate 3D7)) (Q08210 whole entry, looked up): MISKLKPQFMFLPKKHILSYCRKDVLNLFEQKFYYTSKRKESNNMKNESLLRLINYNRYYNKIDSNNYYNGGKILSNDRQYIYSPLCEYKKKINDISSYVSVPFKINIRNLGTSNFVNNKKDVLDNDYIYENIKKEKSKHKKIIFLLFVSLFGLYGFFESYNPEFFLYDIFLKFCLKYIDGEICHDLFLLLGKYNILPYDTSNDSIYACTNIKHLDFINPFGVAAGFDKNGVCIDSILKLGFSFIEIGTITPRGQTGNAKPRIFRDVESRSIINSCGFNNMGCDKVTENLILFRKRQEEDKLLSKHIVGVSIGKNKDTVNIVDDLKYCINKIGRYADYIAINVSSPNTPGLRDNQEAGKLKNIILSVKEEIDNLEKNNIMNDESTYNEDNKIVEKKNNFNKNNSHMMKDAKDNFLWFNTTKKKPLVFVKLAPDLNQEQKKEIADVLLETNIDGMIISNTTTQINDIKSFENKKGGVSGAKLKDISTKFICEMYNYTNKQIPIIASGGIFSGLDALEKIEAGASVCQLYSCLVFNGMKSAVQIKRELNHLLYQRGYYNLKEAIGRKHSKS

[5] = inhibition of PAO1 biofilm formation – strain PAO1, LB-PBS medium, absorbance 600 nm, primary screen (AID 1176); conditions: P. aeruginosa PAO1 growth/biofilm, A600, 12 h; higher = more signal
[6] = growth modulation of vineyard yeast isolate – strain RM11-1a, OD600, basal, 24 h, primary screen (AID 1177);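 also: cultures grown under basal conditions with no added stressor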; conditions: S. cerevisiae RM11-1a growth, OD600, 24 h; higher = more signal, called active from +8 up or from −8 down
[7] = growth of efflux-deficient E. coli DRC39 – strain DRC39, OD650, 24 h, E. coli filamentation inducers, primary screen (AID 1178);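 also: growth measured as culture turbidity by optical density at 650 nm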; conditions: E. coli DRC39 acrAB, higher = more signal, called active from +8 up or from −8 down
[8] = growth of efflux-deficient E. coli DRC39 – strain DRC39, OD650, 48 h, E. coli filamentation inducers, primary screen (AID 1179);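 also: screen aims at cell division blockers that make cells filament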; conditions: E. coli DRC39 delta-acrAB growth, higher = more signal, called active from +8 up or from −8 down
[9] = viability profiling in RPMI8226 myeloma cells – cell-based, resazurin fluorescence, basal, 24 h, PK04 Diversity Set, profiling panel (AID 1180); conditions: higher = more signal;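 also: RPMI8826 multiple myeloma cell line at 5000 cells per well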
[10] = molecular target: E3 ubiquitin-protein ligase XIAP (Homo sapiens) (UniProt P98170); assay: small molecules binding XIAP protein – biophysical, small-molecule microarray, fluorescence 635 nm, primary screen (AID 1181); conditions: higher = more signal;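 also: score merges 667 nm emission and signal to noise over triplicate slides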
Chain of E3 ubiquitin-protein ligase XIAP (Homo sapiens) (P98170 whole entry, looked up, the tested form may be a part): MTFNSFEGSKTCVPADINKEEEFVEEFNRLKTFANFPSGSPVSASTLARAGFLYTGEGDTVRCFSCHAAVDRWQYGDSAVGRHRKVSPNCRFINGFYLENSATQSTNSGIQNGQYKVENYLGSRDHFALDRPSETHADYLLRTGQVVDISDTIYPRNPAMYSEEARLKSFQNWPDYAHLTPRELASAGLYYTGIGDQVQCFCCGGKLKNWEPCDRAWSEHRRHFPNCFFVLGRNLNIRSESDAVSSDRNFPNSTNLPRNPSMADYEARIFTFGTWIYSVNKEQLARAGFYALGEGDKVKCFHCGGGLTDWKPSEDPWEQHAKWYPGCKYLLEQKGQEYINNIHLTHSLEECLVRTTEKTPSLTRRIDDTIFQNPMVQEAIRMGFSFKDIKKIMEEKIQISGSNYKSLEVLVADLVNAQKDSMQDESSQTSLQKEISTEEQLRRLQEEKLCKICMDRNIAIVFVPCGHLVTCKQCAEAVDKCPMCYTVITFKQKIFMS

[11] = system: XIP peptide (Xip251-270) binding; assay: XIP fragment 251-270 binding compounds – biochemical, small-molecule microarray, fluorescence 635/667 nm, 0.1 µg/mL protein, primary screen (AID 1182); conditions: fluorescent protein binding, 635 nm, higher = more signal, called active from +8 up or from −8 down
XIP peptide (Xip251-270) = assay: compounds binding XIP fragment 251-270 – biochemical, small-molecule microarray, fluorescence 635/667 nm, 0.5 µg/mL protein, primary screen (AID 1183); conditions: fluorescence 635 nm, higher = more signal
[12] = blood-stage malaria parasite viability loss – strain 3D7, DAPI fluorescence, 100 nL, primary screen (AID 1184);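 also: parasites grown inside human red blood cells in medium with human serum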; conditions: P. falciparum 3D7 growth, 3 d, higher = more signal
[13] = molecular target: Homeobox protein Hox-A13 (Mus musculus) (UniProt Q62424); assay: disruptors of Hoxa13 oligonucleotide interaction – biochemical, fluorescence polarization, labeled oligonucleotide, primary screen (AID 1185); conditions: Hoxa13:DNA binding, 15 min, higher = more signal, called active from +8 up or from −8 down
Chain of Homeobox protein Hox-A13 (Mus musculus) (Q62424 whole entry, looked up): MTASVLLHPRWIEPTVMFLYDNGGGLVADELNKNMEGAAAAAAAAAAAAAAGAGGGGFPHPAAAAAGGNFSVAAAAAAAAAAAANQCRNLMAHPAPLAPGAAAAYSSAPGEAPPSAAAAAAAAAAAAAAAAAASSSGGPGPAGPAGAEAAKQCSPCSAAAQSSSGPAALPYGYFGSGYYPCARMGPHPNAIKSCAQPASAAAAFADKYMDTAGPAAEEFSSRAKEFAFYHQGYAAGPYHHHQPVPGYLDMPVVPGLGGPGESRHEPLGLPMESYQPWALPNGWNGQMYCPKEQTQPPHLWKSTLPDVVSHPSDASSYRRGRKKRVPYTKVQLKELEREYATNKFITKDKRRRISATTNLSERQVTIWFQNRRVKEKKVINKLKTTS

[14] = blockers of DNA damage checkpoint Chk1 activation – imaging, HeLa, hydroxyurea, phospho-Chk1 antibody, percent positive cells, primary screen (AID 1186); conditions: hydroxyurea-induced phospho-Chk1 immunofluorescence imaging, higher = more signal
[15] = blockers of DNA damage checkpoint Chk1 activation – imaging, HeLa, hydroxyurea, phospho-Chk1 nuclear intensity, primary screen (AID 1187); conditions: hydroxyurea-induced phospho-Chk1 immunofluorescence imaging, higher = more signal

| Structure (SMILES) | z-score [1] | z-score [2] | z-score [3] | composite z-score [4] | z-score [5] | z-score [6] | z-score [7] | z-score [8] | z-score [9] | composite z-score [10] | composite z-score [11] | composite z-score (XIP peptide (Xip251-270)) | z-score [12] | z-score [13] | z-score [14] | z-score [15] |
| --- | --- | --- | --- | --- | --- | --- | --- | --- | --- | --- | --- | --- | --- | --- | --- | --- |
| CCOC(=O)[C@H]1[C@@H]2C(=O)N3CCC[C@H]3[C@H](O[Si](C(C)C)(C(C)C)C(C)C)[C@H]2C=C2CCN(S(=O)(=O)c3ccc(C)cc3)C[C@H]21 | -1.01 | 0.212 (inactive) | -1.84 (inactive) | -0.627 (inactive) | 0.318 (inactive) | -0.598 (inactive) | -0.146 (inactive) | -0.641 (inactive) | -3.37 | -0.148 | 0.0514 (inactive) | 0.589 | -2.23 | -4.48 (inactive) | 0.186 (inactive) | -0.0427 (inactive) |
| CC(C)N1CC=CC23O[C@@H]4C=CCOC(=O)[C@@H]4[C@H]2C(=O)N(CCCO)[C@@H]3C1=O (stereo not given in full) | -0.128 | -1.91 (inactive) | 1.34 (inactive) | -0.201 (inactive) | 0.248 (inactive) | -1.68 (inactive) | -0.135 (inactive) | 0.2 (inactive) | 0.939 | 0.29 | 0.816 (inactive) | 0.749 | -1.91 | -3.62 (inactive) | 0.762 (inactive) | 0.0478 (inactive) |
| COCCOC(=O)N1C(=O)[C@@]2(c3cc(C#CC4=CCCCC4)ccc31)[C@H](C(=O)N1CCCCCCC1)[C@H]1C(=O)O[C@H](c3ccccc3)[C@H](c3ccccc3)N1[C@@H]2c1ccc(O)cc1 | 0.0166 | 0.566 (inactive) | 0.0499 (inactive) | -1.67 (inactive) | 1.51 (inactive) | 0.396 (inactive) | -0.698 (inactive) | -0.863 (inactive) | -0.258 | -0.0025 | 0.179 (inactive) | 0.695 | -1.72 | 2.25 (inactive) | -0.525 (inactive) | -0.932 (inactive) |
| O=C(N1CCCCC1)[C@@]1(CCS(=O)(=O)c2ccccc2)COC(c2ccc(OCCCO)cc2)=N1 | -0.27 | -0.22 (inactive) | -1.52 (inactive) | -0.0606 (inactive) | 0.258 (inactive) | -0.008 (inactive) | 0.196 (inactive) | 0.21 (inactive) | -0.675 | 0.0942 | 1.16 (inactive) | 0.809 | -2 | -5.2 (inactive) | -0.0331 (inactive) | -0.187 (inactive) |
| COC(=O)[C@@]1(Cc2ccc(OC)cc2)[C@H]2c3cc(C(=O)N4CCCC4)n(Cc4c(-c5ccccc5)noc4C)c3C[C@H]2CN1C(=O)c1ccccc1 | -0.338 | 1.63 (inactive) | -0.39 (inactive) | 0.486 (inactive) | -0.526 (inactive) | 1.18 (inactive) | 0.343 (inactive) | -0.57 (inactive) | -0.61 | -0.0048 | 2.97 (inactive) | 0.473 | -1.3 | -3.25 (inactive) | -0.279 (inactive) | -0.313 (inactive) |
| [N-]=[N+]=Nc1ccccc1[C@@H]1OC(c2ccc(OCCCO)cc2)=N[C@]1(Cc1ccccc1)C(=O)NCC(O)CO (stereo not given in full) | 0.0381 | -2.75 (inactive) | -0.53 (inactive) | 0.255 (inactive) | -0.291 (inactive) | 1.06 (inactive) | 2.24 (inactive) | 0.783 (inactive) | -0.71 | 0.366 | 2.53 (inactive) | 0.747 | -2.14 | -3.18 (inactive) | -0.358 (inactive) | -0.228 (inactive) |
| COCCOC(=O)N1C(=O)[C@@]2(c3cc(C#CCNC(N)=O)ccc31)[C@H](C(=O)N1CCc3cc(OC)c(OC)cc3C1)[C@H]1C(=O)O[C@H](c3ccccc3)[C@H](c3ccccc3)N1[C@@H]2c1ccccc1OCCO | 0.0874 | 1.11 (inactive) | 0.256 (inactive) | -1.68 (inactive) | 1.54 (inactive) | 0.816 (inactive) | 1.27 (inactive) | 1.29 (inactive) | 0.274 | 0.0578 | 1.53 (inactive) | 0.498 | -2.2 | 0.577 (inactive) | 0.0782 (inactive) | 0.147 (inactive) |
| CO[C@H]1O[C@H](CO)[C@@H](OC(=O)Nc2ccccc2-c2ccccc2)[C@H](OC(=O)Nc2ccc3c(c2)OCO3)[C@H]1OC(=O)Nc1ccc2c(c1)OCO2 | -0.396 | 1.66 (inactive) | -0.262 (inactive) | -0.763 (inactive) | 3.65 (inactive) | 2.5 (inactive) | 1.2 (inactive) | 0.0265 (inactive) | -0.564 | 0.25 | 0.886 (inactive) | 0.892 | -1.6 | -9.89 (active) | -0.356 (inactive) | -0.272 (inactive) |
| CN(C)CCCCNC(=O)[C@@H]1C[C@@H]2C(=O)N[C@@H](Cc3ccccc3)C(=O)N2[C@@H]1c1cccc(OCCO)c1 | 0.225 | -0.957 (inactive) | 0.977 (inactive) | -2.56 (inactive) | 0.215 (inactive) | -3.29 (inactive) | 2.51 (inactive) | 2.13 (inactive) | 0.588 | 0.109 | 0.096 (inactive) | 0.762 | 0.0546 | -3.94 (inactive) | -1.08 (inactive) | -0.295 (inactive) |
| COc1ccc(-c2cc3c(c(CCc4ccccc4)n2)[Si](C(C)C)(C(C)C)OC3)cn1 | 1.09 | 0.0476 (inactive) | 0.42 (inactive) | -0.319 (inactive) | -1.29 (inactive) | 0.817 (inactive) | 0.152 (inactive) | 0.469 (inactive) | 1.18 | 0.136 | -0.406 (inactive) | -0.251 | -0.118 | -2.5 (inactive) | -0.0328 (inactive) | 0.236 (inactive) |
